# Screening data from PubChem.
# rCAG RNA binder – binders of r(CAG) RNA repeats, primary screen, biochemical, fluorescence; r(CAG) RNA repeat, TO-PRO-1 dye displacement fluorescence; inhibition, % at 3 µM; AID 651821, 2012; 370,000 compounds, 1.3% hits;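 active means inhibition above the plate cutoff, the mean of all test compounds on that plate plus 3 SD, cut at about 35% in these data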;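 further: 0% = DMSO alone and 100% = 100 µM mitoxantrone as full dye displacement; higher means more dye released from RNA so lower well fluorescence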
# ABCB6 inh 2 – ABCB6 transporter inhibitors, primary screen, K562-ABCB6 cells, flow cytometry, MLPCN library. K562-ABCB6 porphyrin accumulation, 1 h; stronger effect = lower value. fluorescence ratio to DMSO, % at 10 µM. 360,000 compounds, 0.19% hits. AID 602162, 2011;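 active means fluorescence ratio to DMSO below 75%, the collection mean minus 3 SD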;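 further: signal is porphyrin accumulated inside mitochondria; 100% equals median channel fluorescence of DMSO control wells; lower ratio means ABCB6 inhibition with less porphyrin fluorescence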
# Target sequence (Q9NP58 whole entry, looked up): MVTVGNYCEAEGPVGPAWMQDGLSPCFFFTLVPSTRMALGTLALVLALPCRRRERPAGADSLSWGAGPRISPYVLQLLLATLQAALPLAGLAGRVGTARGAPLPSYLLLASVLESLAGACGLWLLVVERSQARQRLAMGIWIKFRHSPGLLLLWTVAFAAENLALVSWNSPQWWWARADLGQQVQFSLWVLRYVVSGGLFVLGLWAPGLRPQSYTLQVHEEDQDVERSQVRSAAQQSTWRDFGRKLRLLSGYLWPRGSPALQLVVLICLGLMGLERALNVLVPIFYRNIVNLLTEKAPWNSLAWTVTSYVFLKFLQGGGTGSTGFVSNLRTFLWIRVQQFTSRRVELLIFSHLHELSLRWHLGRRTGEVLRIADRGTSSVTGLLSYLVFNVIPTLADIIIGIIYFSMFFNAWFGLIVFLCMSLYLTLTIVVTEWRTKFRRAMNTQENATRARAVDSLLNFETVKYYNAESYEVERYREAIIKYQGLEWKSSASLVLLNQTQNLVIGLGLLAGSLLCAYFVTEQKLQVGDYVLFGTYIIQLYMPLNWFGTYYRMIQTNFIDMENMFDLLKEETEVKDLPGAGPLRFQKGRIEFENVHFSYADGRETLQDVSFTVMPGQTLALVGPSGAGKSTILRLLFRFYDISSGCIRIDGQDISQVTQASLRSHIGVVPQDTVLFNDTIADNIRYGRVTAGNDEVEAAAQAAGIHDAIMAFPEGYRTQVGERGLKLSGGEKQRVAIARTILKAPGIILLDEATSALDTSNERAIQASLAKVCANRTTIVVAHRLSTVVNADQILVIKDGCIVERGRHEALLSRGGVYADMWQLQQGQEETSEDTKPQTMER
# Granule exo inh – LAMP-1 surface exposure blockers, TALL-104 cells – cell-based, flow cytometry, MLPCN library, primary screen; TALL-104 LAMP-1 surface exposure; cells stimulated with thapsigargin and PMA; inhibition, % at 10 µM; 360,000 compounds, 0.66% hits; AID 651702, 2012;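 active means inhibition above about 55%, limit read from the data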
# PG9 Ab binder – binders of HIV-1 gp120 antibody PG9, primary screen, biochemical, TR-FRET; TR-FRET gp120-PG9 antibody binding; inhibition, % at 6.7 µM; 360,000 compounds, 0.43% hits; AID 624416, 2012; in the data active means inhibition above about 8.5%
# rCAG binder conf – small molecules binding CAG repeat RNA – biochemical, fluorescence, confirmation | shares compounds with rCAG RNA binder | r(CAG) RNA repeat, TO-PRO-1 dye displacement fluorescence | inhibition, % at 3 µM | 4,300 compounds, 70% hits;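 active means inhibition above a per-plate cutoff, the mean inhibition of sample wells plus 3 SD, cut at about 35% in these data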;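 further: loss of TO-PRO-1 fluorescence as compound displaces dye from 1x1 AA loop RNA; 0% = DMSO only wells and 100% = 100 µM mitoxantrone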
# dCAG dye counter – displacement of TO-PRO-1 from CAG DNA duplex, counter-screen for rCAG RNA repeat binder project, biochemical, fluorescence, TO-PRO-1 dye, d(CAG) DNA oligo | shares compounds with rCAG RNA binder | d(CAG) DNA oligo TO-PRO-1 dye displacement | 4,300 compounds, 94% hits | AID 652068, 2013 | inhibition, % at 3 µM;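 active means inhibition above its plate's cutoff, the mean test-well inhibition plus 3 SD, cut at about 4.8% in these data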;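 further: 0% = DNA dye mix with DMSO and 100% = 100 µM mitoxantrone; hits displace the dye from DNA and so lower well fluorescence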
# dCAG dye DR – inhibitors of DNA CAG/GTC TO-PRO-1 complex, dose response, counter-screen for rCAG RNA repeat binder project, biochemical, fluorescence, TO-PRO-1 dye; shares compounds with rCAG RNA binder; DNA CAG/GTC duplex TO-PRO-1 dye displacement fluorescence; IC50, µM; 250 compounds, 20% hits; in the data active means IC50 below about 10 µM
# Active calls of the source: *; i = inactive; · = no result given. The list is not random: actives were taken first. Their share in the collection is about 2.5%.
SMILES,rCAG RNA binder,ABCB6 inh 2,Granule exo inh,PG9 Ab binder,rCAG binder conf,dCAG dye counter,others
CCCCNC(=O)CSc1nc2c(sc(=S)n2-c2cc(Cl)ccc2OC)c(=O)[nH]1,44*,96,2,-2,43*,12*,
O=C(CSc1nc2ccccc2[nH]1)NN=Cc1ccccc1C(=O)O,2,·,·,·,·,·,
CC(=O)c1sc(-c2ccc(F)cc2)cc1NS(=O)(=O)c1ccc(C)cc1,1,105,-5,1,·,·,
CCOC(=O)C1=C(N)n2c(s/c(=C\c3ccco3)c2=O)=C(C(=O)OC(C)C)C1c1ccco1 (stereo unspecified),40*,96,2,2,16,7.1*,
COc1ccccc1NS(=O)(=O)c1cccc(NC(=O)Nc2cccc(Cl)c2)c1,35*,98,-5,2,27,13*,
O=C1/C(=C\c2cccc(O)c2O)SC(=S)N1Cc1ccccc1,37*,127,-6,-2,83*,53*,
Cc1ccc(C(=O)c2coc3c2C(=O)C(=O)c2ccccc2-3)cc1,12,102,11,-3,·,·,
O=C(O)CCn1cc(C2CC(c3ccccc3)=NN2c2ccccc2)c(-c2ccccc2)n1 (stereo unspecified),55*,102,-3,3,62*,22*,
O=C1CCCc2c1ccc1ccccc21,6,98,-12,0,·,·,
COC(=O)[C@]12C[C@H](CC(=O)NCc3ccc(OC)c(OC)c3)C(=O)N(Cc3ccccc3)C1=C[C@H](C(C)(C)C)O[C@@H]2C,1,·,·,-1,·,·,
O=Cc1ccccc1OCCCOc1cccc2cccnc12,-2,93,13,-1,·,·,
O=C1/C(=C/c2ccncc2)SC(=S)N1Cc1ccccc1,5,100,17,-1,·,·,
Cc1[nH]n(-c2ncc(-c3ccccc3)s2)c(=O)c1C(c1ccc(Cl)cc1)C(C#N)C#N (stereo unspecified),46*,99,-4,-1,81*,48*,
O=C(NCCc1ccccc1)/C(=C\c1ccc([N+](=O)[O-])cc1)NC(=O)c1ccc(Br)cc1,0,97,-4,-3,·,·,
COc1ccccc1/C=C/C(=O)Nc1ccc(S(=O)(=O)Nc2cc(C)on2)cc1,53*,98,-5,-3,48*,12*,
Cc1csc(NC(=O)CSCC(=O)O)c1-c1nc2ccccc2s1,44*,102,-2,-1,57*,19*,
O=C(Nc1ccc(N2C(=O)C3C4C=CC(C4)C3C2=O)cc1)Nc1nnc(C(F)(F)F)s1 (stereo unspecified),55*,100,-6,2,40*,16*,
O=C(O)c1ccccc1N1C(=O)C2C3c4ccccc4C(Br)(c4ccccc43)C2C1=O (stereo unspecified),35*,102,2,-3,27,4.5*,
COc1cc([C@@H]2CC=C(C(=O)O)[C@H](c3ccc(C)cc3)N2S(=O)(=O)c2ccc(C)cc2)cc(OC)c1OC,35*,101,-1,1,42*,8.6*,
COc1cccc(NC(=O)CSc2ncc(S(=O)(=O)c3ccccc3)c(=O)[nH]2)c1,20,96,0,0,·,·,
CCOC(=O)CC(=O)CSc1nc(-c2ccccc2)cc(-c2ccccc2)c1C#N,11,100,-3,-2,·,·,
CCN=c1scc(C)n1/N=C/c1ccc(O)c(O)c1O,38*,102,0,-11,49*,19*,
COC(=O)C1=C(C)N(Cc2ccc(C(F)(F)F)cc2)C(=NCc2ccccc2C(F)(F)F)NC1c1ccccc1C(F)(F)F (stereo unspecified),0,·,·,-1,·,·,
COc1cc(C(=O)N2c3ccccc3CCC2C)cc(OC)c1OC (stereo unspecified),-5,97,-1,-1,·,·,
CCc1ccc(CN(C)C(=O)C2CCC(=O)N(CC3CCCCC3)C2)cc1 (stereo unspecified),-12,102,-4,0,·,·,
SMILES,rCAG RNA binder,ABCB6 inh 2,Granule exo inh,PG9 Ab binder,rCAG binder conf,dCAG dye counter,others
COC(=O)c1c(NC(=O)C2CCCCC2C(=O)O)sc2c1CCCCC2 (stereo unspecified),48*,97,2,5,33,5.7*,
COc1cc(C2CC(=O)N3CN(Cc4ccco4)CSC3=C2C#N)ccc1OCc1ccccc1 (stereo unspecified),42*,95,5,0,21,9.8*,
O=C(Cc1cccc2ccccc12)Nc1cc(Cl)ccc1C(=O)O,46*,96,3,0,35*,8.1*,
CC(C)(C)C(=O)Nc1ccc(C(=O)Nc2cc(NC(=O)c3ccc(NC(=O)C(C)(C)C)cc3)cc(C(=O)O)c2)cc1,44*,90,7,-3,67*,30*,
O=C(O)c1cc(-c2ccco2)nc2ccccc12,14,97,2,1,·,·,
CCOC(=O)CSc1nc2c(sc(=S)n2-c2ccc(CC)cc2)c(=O)[nH]1,60*,99,-5,-2,65*,26*,
COCCN1C(=O)/C(=C/c2ccc(Oc3ccc([N+](=O)[O-])cn3)c(OC)c2)SC1=Nc1ccccc1,3,100,2,-2,·,·,
COc1cc(NC(=S)N2CCN(S(C)(=O)=O)CC2)cc(OC)c1,4,101,-1,-1,·,·,
COC(=O)Cn1nc(-c2ccc(C)cc2)c2ccccc2c1=O,-8,100,2,-1,·,·,
O=C(O)c1ccc2c(c1)C1C=CCC1C(c1cc3c(cc1Br)OCO3)N2 (stereo unspecified),34,102,41,2,·,·,
CCC1=C(C)CN(C(=O)NCCc2ccc(S(=O)(=O)NC(=O)NC3CCC(C)CC3)cc2)C1=O (stereo unspecified),42*,105,-2,0,33,5.0*,
O=C(Nc1ccn(CCOC(=O)c2ccccc2)c(=O)n1)c1ccccc1,1,99,8,2,·,·,
Cc1ccc(OCC(=O)Nc2nnc(S(=O)(=O)N3CCCCCC3)s2)cc1,18,91,-4,1,·,·,
O=C(CNCCc1ccc(F)cc1)Nc1cc(F)ccc1F,5,105,-4,-2,·,·,
O=C(NC(=S)NNC(=O)c1cc2ccccc2cc1O)c1ccco1,67*,100,1,0,53*,17*,
C/C(=N\NC(=O)c1cc(O)ccc1O)c1cccc(NC(=O)c2cccc(Cl)c2)c1,45*,91,-1,-5,22,8.4*,
